From PubChem BioAssay (Tox21)
Records with an inconclusive call do not appear. Active and inactive are the calls of the source. Unless noted, calls come from the whole dose curve; as a rule, active = well fitted curve in the direction sought with a large enough effect in the repeat runs; inconclusive = weak or mixed curves; inactive = no such curve, though single readings can be large; an effect the other way counts as inactive or inconclusive.

How the values were obtained:
[1] = molecular target: Peroxisome proliferator-activated receptor delta (Homo sapiens) (UniProt Q03181); experiment: qHTS assay to identify small molecule agonists of the peroxisome proliferator-activated receptor delta (PPARd) signaling pathway (AID 743212; calls by dose curve)
Chain of Peroxisome proliferator-activated receptor delta (Homo sapiens) (Q03181 whole entry, looked up): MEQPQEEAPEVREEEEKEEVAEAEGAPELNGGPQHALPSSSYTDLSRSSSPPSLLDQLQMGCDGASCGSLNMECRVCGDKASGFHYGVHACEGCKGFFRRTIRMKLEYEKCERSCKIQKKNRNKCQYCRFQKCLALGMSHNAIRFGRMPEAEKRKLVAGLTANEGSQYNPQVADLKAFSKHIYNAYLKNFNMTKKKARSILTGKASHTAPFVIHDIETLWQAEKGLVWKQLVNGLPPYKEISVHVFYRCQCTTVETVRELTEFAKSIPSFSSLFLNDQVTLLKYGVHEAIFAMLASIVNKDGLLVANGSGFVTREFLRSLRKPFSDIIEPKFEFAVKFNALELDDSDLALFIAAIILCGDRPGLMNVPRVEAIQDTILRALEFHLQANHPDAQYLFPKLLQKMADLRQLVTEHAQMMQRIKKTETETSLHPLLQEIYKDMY
How it was run: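 GeneBLAzer PPARd UAS-bla HEK293H cells (beta-lactamase reporter under UAS control), plated and rested 5 h at 37 C, then exposed to compounds in DMSO at 37 C; LiveBLAzer B/G FRET substrate added, 2 h room temperature, fluorescence read.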

[2] = qHTS assay to identify small molecule antagonists of the peroxisome proliferator-activated receptor delta (PPARd) signaling pathway - cell viability counter screen (AID 743213); note: nearly all actives have a fitted effect of over 50% in size; note: potency is the fitted concentration of half-maximal effect
How it was run: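 Same-well viability: cells pre-incubated 5 h, dosed with compound plus 300 nM L165041, kept 17 h at 37 C, FRET substrate 2 h RT, then CellTiter-Glo 30 min RT and luminescence.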

[3] = molecular target: Peroxisome proliferator-activated receptor delta (Homo sapiens) (UniProt Q03181); experiment: qHTS assay to identify small molecule antagonists of the peroxisome proliferator-activated receptor delta (PPARd) signaling pathway (AID 743215; active = well fitted inhibition curve with a large enough effect in the signal ratio in the repeat runs, not every such curve was filed as active; the % refers to the signal ratio;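 note: cells stimulated with agonist L165041 at 300 nM final during compound exposure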; note: potency is the fitted concentration of half-maximal effect)
How it was run: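 With L165041 present at 300 nM final, compounds were incubated 17 h at 37 C on PPARd UAS-bla HEK293H cells. A FRET-based beta-lactamase substrate was then applied for 2 h at room temperature and fluorescence intensity recorded.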

[4] = qHTS assay to identify small molecule agonists of the farnesoid-X-receptor (FXR) signaling pathway - cell viability counter screen (AID 743218); note: nearly all actives have a fitted effect of over 45% in size; note: potency is the fitted concentration of half-maximal effect
How it was run: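 After 16 h at 37 C with test compounds, FXR-bla HEK 293T cells were given LiveBLAzer B/G substrate for 2 h at RT and then CellTiter-Glo; luminescence was taken after 30 min.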

[5] = molecular target: Bile acid receptor (Homo sapiens) (UniProt Q96RI1); experiment: qHTS assay to identify small molecule agonists of the farnesoid-X-receptor (FXR) signaling pathway (AID 743220; active = well fitted activation curve with a large enough effect in the signal ratio in the repeat runs, not every such curve was filed as active; the % refers to the signal ratio; note: potency is the fitted concentration of half-maximal effect)
Chain of Bile acid receptor (Homo sapiens) (Q96RI1 whole entry, looked up): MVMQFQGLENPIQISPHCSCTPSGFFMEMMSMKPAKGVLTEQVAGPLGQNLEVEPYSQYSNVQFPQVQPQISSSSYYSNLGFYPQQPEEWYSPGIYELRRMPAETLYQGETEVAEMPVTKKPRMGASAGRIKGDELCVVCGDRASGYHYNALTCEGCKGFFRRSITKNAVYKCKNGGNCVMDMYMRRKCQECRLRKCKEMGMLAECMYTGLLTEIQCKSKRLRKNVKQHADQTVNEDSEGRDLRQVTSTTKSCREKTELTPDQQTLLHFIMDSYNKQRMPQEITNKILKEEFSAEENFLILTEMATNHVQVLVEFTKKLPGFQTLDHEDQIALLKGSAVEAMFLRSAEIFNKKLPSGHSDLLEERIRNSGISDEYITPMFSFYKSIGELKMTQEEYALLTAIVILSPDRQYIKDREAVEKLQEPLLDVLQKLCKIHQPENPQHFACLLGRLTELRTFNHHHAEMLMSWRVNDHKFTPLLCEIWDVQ
How it was run: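 Beta-lactamase reporter under UAS control in GeneBLAzer FXR HEK 293T cells (5000/well) measured with LiveBLAzer FRET substrate after 2 h at room temperature. Compound exposure lasted 16 h at 37C.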

[6] = qHTS assay to identify small molecule antagonists of the farnesoid-X-receptor (FXR) signaling pathway - cell viability counter screen (AID 743221; active = well fitted cell-killing curve with a large enough effect in the repeat runs, not every such curve was filed as active; note: nearly all actives have a fitted effect of over 50% in size; note: potency is the fitted concentration of half-maximal effect)
How it was run: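 FXR-UAS-bla HEK 293T cells were treated with test compounds plus chenodeoxycholic acid (50 uM final) for 16 h at 37 C. Cell viability in the same wells was then read as CellTiter-Glo luminescence after 30 min at room temperature.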

[7] = molecular target: Vitamin D3 receptor (Homo sapiens) (UniProt P11473); experiment: qHTS assay to identify small molecule agonists of the vitamin D receptor (VDR) signaling pathway (AID 743222; calls by dose curve)
Chain of Vitamin D3 receptor (Homo sapiens) (P11473 whole entry, looked up): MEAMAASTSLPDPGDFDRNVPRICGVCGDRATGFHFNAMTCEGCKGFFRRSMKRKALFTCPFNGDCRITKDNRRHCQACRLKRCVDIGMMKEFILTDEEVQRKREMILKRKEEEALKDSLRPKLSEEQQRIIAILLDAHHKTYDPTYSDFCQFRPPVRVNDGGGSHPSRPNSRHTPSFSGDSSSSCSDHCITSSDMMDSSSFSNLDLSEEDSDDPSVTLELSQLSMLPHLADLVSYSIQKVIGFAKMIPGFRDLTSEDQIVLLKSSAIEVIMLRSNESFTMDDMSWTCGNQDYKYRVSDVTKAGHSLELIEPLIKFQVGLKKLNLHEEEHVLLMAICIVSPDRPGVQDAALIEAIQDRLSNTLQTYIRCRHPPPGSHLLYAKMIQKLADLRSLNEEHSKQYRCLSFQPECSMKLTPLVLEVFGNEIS
How it was run: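 VDR-bla cells were seeded, left 4 h, treated with compounds in DMSO for 16 h, incubated 2 h at RT with B/G FRET substrate, and read for fluorescence.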

[8] = molecular target: Vitamin D3 receptor (Homo sapiens) (UniProt P11473); experiment: qHTS assay to identify small molecule antagonists of the vitamin D receptor (VDR) signaling pathway (AID 743223; active = well fitted inhibition curve with a large enough effect in the signal ratio in the repeat runs, not every such curve was filed as active; the % refers to the signal ratio)
How it was run: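 VDR-bla cells were plated, incubated 4 h at 37C, then given compound and 1alpha,25-dihydroxyvitamin D3 (3 nM final). After 16 h at 37C, LiveBLAzer B/G FRET substrate was added for 2 h at room temperature and fluorescence read.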

[9] = molecular target: Bile acid receptor (Homo sapiens) (UniProt Q96RI1); experiment: qHTS assay to identify small molecule antagonists of the farnesoid-X-receptor (FXR) signaling pathway (AID 743217; active = well fitted inhibition curve with a large enough effect in the signal ratio in the repeat runs, not every such curve was filed as active; the % refers to the signal ratio; note: potency is the fitted concentration of half-maximal effect)
How it was run: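 In this cell-based antagonist screen, inhibition of CDCA-driven (50 uM final) UAS-beta-lactamase expression in HEK 293T cells was measured by FRET fluorescence following 16 h compound exposure at 37 °C.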

Measured: Potency

CCCCC(CC)COC(=O)CCCCCCCCC(=O)OCC(CC)CCCC (stereo unspecified)
not listed: [8] | [9]
inactive: all other assays above

O=C(Nc1ccc(S(=O)(=O)N2CCOCC2)cc1)c1cc(Cl)ccc1NS(=O)(=O)c1ccc(Cl)s1
active: [2] 13.3 µM | [4] 6.68 µM
inactive: [3] | [5]

CN(C)CCOC(c1ccccc1)c1ccc(Br)cc1 (stereo unspecified)
inactive: [1] | [5] | [7]

CN(C)C(=O)NC1(c2ccccc2)CCN(CC[C@@]2(c3ccc(F)c(F)c3)CN(C(=O)c3ccccc3)CCO2)CC1
not listed: [4] | [7] | [9]
inactive: all other assays above

CCCCCCCCCCCC(=O)OC[C@@H](O)[C@H]1OC[C@H](OCCO)[C@H]1OCCO
inactive: [1] | [6] | [7]

C[N+]1(C)CCC(OC(=O)C(O)(c2ccccc2)C2CCCC2)C1 (stereo unspecified)
inactive: [1] | [2] | [4] | [6] | [7]

CCC(Cl)CCC(Cl)C(Cl)CC(Cl)C(Cl)C(Cl)CCl (stereo unspecified)
not listed: [2] | [3] | [7]
inactive: all other assays above

CN1C[C@H]2c3ccccc3Oc3ccc(Cl)cc3[C@@H]2C1
not listed: [2] | [8] | [9]
inactive: all other assays above

CN(C)CCCN1c2ccccc2Sc2ccccc21
active: [4] 13.3 µM
inactive: [1] | [9] | [5] | [7]

CCCCCCCCCc1ccc(OCCOCCO)cc1
inactive: [1] | [5] | [6] | [7]
active: [2] 20.5 µM

CCCCCCCN
not listed: [3] | [9]
inactive: all other assays above

CCN(CC)CCNc1ccc(CNC=O)c2sc3ccc(OC)cc3c(=O)c12
active: [3] 15.5 µM | [4] 4.9 µM | [5] 6.92 µM
inactive: [1] | [7]

C#CCN(C)CCCOc1ccc(Cl)cc1Cl
not listed: [3] | [7] | [9]
inactive: all other assays above

CCCCNc1ccc(C(=O)OCCOCCOCCOCCOCCOCCOCCOCCOCCOC)cc1
not listed: [3]
inactive: all other assays above

Nc1c(CC(=O)O)cccc1C(=O)c1ccc(Br)cc1
not listed: [1] | [7] | [8]
inactive: all other assays above

O=C(OCCCCCCOC(=O)c1ccccc1)c1ccccc1
not listed: [2] | [3] | [7]
inactive: all other assays above

c1ccc(C(O[C@H]2CCCN(CCc3ccc4c(c3)OCO4)C2)c2ccccc2)cc1
inactive: [1] | [3] | [4] | [6]

Cc1oc2c(NC(=O)c3c(Cl)cccc3Cl)cccc2c1C(C)(C)O
active: [9] 38.9 µM | [4] 21.9 µM
not listed: [2] | [7]
inactive: all other assays above

O=C(O)c1ccc(-n2nc(-c3ccccc3O)nc2-c2ccccc2O)cc1
inactive: [1] | [2] | [6] | [7] | [8]

CCCCCCCCCCCCN1CCCCCC1=O
not listed: [3] | [6] | [8]
inactive: all other assays above

CCCCOC(=O)CCCCCCCC(=O)OCCCC
not listed: [3] | [8] | [9]
inactive: all other assays above

CCCCC(CC)CN1C(=O)C2C3C=CC(C3)C2C1=O (stereo unspecified)
inactive: [1] | [3] | [7]

O=C(NCC1CN(c2ccc(N3CCOCC3=O)cc2)C(=O)O1)c1ccc(Cl)s1 (stereo unspecified)
inactive: [1] | [3] | [4] | [6] | [7]

CN(C)CCN(Cc1ccccc1)c1ccccn1
inactive: [1] | [2] | [3] | [6]

Cc1[nH]c(C)c(Cl)c(=O)c1Cl
inactive: [1] | [3] | [4] | [6] | [8]

CCC(C)c1cc(C(C)(C)C)c(O)c(C(C)(C)C)c1 (stereo unspecified)
inactive: [2] | [3] | [6]

CC(C)OC(=O)C(C)N(C(=O)c1ccccc1)c1ccc(F)c(Cl)c1 (stereo unspecified)
inactive: [1] | [2] | [4] | [6] | [8]

CN(C)CCN(Cc1ccc(Cl)cc1)c1ccccn1
inactive: [1] | [3] | [5] | [6] | [7]

Cc1ccc(C(C)OC(=O)C2(C)CCC(C(=O)O)C2(C)C)cc1 (stereo unspecified)
inactive: [1] | [4] | [6] | [7]

COc1ccc(-c2nc3ccc(C4=NNC(=O)CC4C)cc3[nH]2)cc1 (stereo unspecified)
inactive: [1] | [5] | [6] | [7] | [8]

Cc1cccc(C)c1OCC(=O)N[C@@H](Cc1ccccc1)[C@@H](O)C[C@H](Cc1ccccc1)NC(=O)[C@H](C(C)C)N1CCCNC1=O
active: [6] 23.7 µM
inactive: [2] | [3] | [7] | [8]

CC1(c2ccccc2)OC(C(=O)O)=CC1=O (stereo unspecified)
inactive: [1] | [2] | [5] | [7]

C/C=C(/C(=C/C)c1ccc(OC(C)=O)cc1)c1ccc(OC(C)=O)cc1
inactive: [1] | [3] | [4] | [6] | [7]

C[C@@H]1C[C@H]2[C@@H]3CCC4=CC(=O)C=C[C@]4(C)[C@@]3(F)[C@@H](O)C[C@]2(C)[C@@]1(O)C(=O)COC(=O)c1ccncc1
inactive: [1] | [6] | [8]

Nc1ccc(N)c2c1C(=O)c1ccccc1C2=O
not listed: [4] | [5] | [9]
inactive: all other assays above

COS(=O)(=O)C(F)(F)F
inactive: [1] | [9] | [4] | [5] | [6]

CC1=CC[C@H](C(C)C)C=C1
active: [6] 49 µM
inactive: [2] | [4]

CCCCCCCCCCCCCCCCOS(=O)(=O)O
inactive: [4] | [5] | [6] | [7] | [8]

COc1cc2nc(N3CCN(C(=O)C4COc5ccccc5O4)CC3)nc(N)c2cc1OC (stereo unspecified)
inactive: [2] | [5] | [6] | [7] | [8]

S=C([S-])NCCNC(=S)[S-].[Mn+2]
inactive: [2] | [6] | [7]

CCC(CC)Nc1ccc(C)c(C)c1
inactive: [2] | [4] | [6]

COc1cc2nc(Cl)nc(N)c2cc1OC
inactive: [2] | [4] | [6] | [7] | [8]

CC(=O)c1ccc2c(c1)N(CCCN1CCC(CCO)CC1)c1ccccc1S2
active: [4] 29.8 µM

COc1ccc(S(=O)(=O)N2C(=O)[C@@](c3ccccc3OC)(N3C[C@H](O)C[C@H]3C(=O)N(C)C)c3cc(Cl)ccc32)c(OC)c1
inactive: [3] | [4] | [6] | [7]

CC(C)(CO)[N+](=O)[O-]
inactive: [2] | [4] | [6]

OC(CN1CCC(Cc2ccc(F)cc2)CC1)c1ccc(Cl)cc1 (stereo unspecified)
inactive: [2] | [9] | [4] | [5] | [6]

CCC(C)O (stereo unspecified)
inactive: [2] | [4] | [5] | [6] | [7]

O=C(O)C1(C(=O)Nc2ccc(Cl)cc2Cl)CC1
inactive: [5] | [6]

C[N+](C)(C)CCOC(=O)CCC(=O)OCC[N+](C)(C)C
inactive: [4] | [6]

CC(C)C[C@H]1C(=O)N2CCC[C@H]2[C@]2(O)O[C@](NC(=O)[C@@H]3C=C4c5cccc6[nH]c(Br)c(c56)C[C@H]4N(C)C3)(C(C)C)C(=O)N12
inactive: [4] | [6] | [7] | [8]

C[C@H](CCC(=O)O)[C@H]1CC[C@H]2[C@@H]3CC[C@@H]4C[C@H](O)CC[C@]4(C)[C@H]3C[C@H](O)[C@]12C
active: [5] 49.1 µM

Cc1nn(C)c(Oc2ccccc2)c1/C=N/OCc1ccc(C(=O)OC(C)(C)C)cc1
inactive: [3] | [4] | [5] | [6]

CCN(CC)c1ccc(C(=C2C=CC(=[N+](CC)CC)C=C2)c2cc(S(=O)(=O)O)ccc2S(=O)(=O)[O-])cc1
inactive: [2] | [4] | [5] | [6] | [7]

CCC(C)(C)CC
inactive: [4] | [6]
active: [2] 51.3 µM

CCCNCC(O)COc1ccccc1C(=O)CCc1ccccc1 (stereo unspecified)
inactive: [6] | [7] | [8]

CNCCCCOc1ccccc1Cc1ccccc1
inactive: [5] | [7]
active: [2] 13.3 µM

O=C(c1ccc(F)cc1)C1CCN(CCn2c(=S)[nH]c3ccccc3c2=O)CC1
inactive: [4]

CC(=O)[O][Al]
inactive: [2] | [4] | [6]

CCOC(=O)C1=C[C@]2(CC)CCCN3CCc4c(n1c1ccccc41)[C@@H]32
inactive: [7]

O=C(O)c1ccco1
inactive: [2] | [4] | [6] | [8]

CCCCc1ncc(/C=C(\Cc2cccs2)C(=O)O)n1Cc1ccc(C(=O)O)cc1
inactive: [2] | [4] | [6]

CCCCc1nc2cccnc2n1Cc1ccc(-c2ccccc2-c2nnn[nH]2)cc1
inactive: [2] | [4] | [6] | [7]

CCOC(=O)Cc1cccc2ccccc12
inactive: [2] | [4] | [6] | [7] | [8]

CC1=CC=C(C(C)C)CC1
inactive: [2] | [4] | [6]

Cc1cc(N)c2cc(NC(=O)Nc3ccc4nc(C)cc(N)c4c3)ccc2n1
inactive: [4] | [5] | [7] | [8]
active: [6] 18.8 µM

CCN(CC)CCOC(=O)C(Cc1cccc2ccccc12)CC1CCCO1 (stereo unspecified)
inactive: [2] | [4] | [6] | [7] | [8]
